Data published in ChEMBL document CHEMBL1961873, “Compounds: GSK PKIS; Assays: Nanosyn kinase panel” (2012).

Assays:
[1] = biological target: T1, Interleukin-1 receptor-associated kinase 4 (Homo sapiens) (UniProt Q9NWZ3); conditions: at 0.1 µM
T1 sequence (whole entry): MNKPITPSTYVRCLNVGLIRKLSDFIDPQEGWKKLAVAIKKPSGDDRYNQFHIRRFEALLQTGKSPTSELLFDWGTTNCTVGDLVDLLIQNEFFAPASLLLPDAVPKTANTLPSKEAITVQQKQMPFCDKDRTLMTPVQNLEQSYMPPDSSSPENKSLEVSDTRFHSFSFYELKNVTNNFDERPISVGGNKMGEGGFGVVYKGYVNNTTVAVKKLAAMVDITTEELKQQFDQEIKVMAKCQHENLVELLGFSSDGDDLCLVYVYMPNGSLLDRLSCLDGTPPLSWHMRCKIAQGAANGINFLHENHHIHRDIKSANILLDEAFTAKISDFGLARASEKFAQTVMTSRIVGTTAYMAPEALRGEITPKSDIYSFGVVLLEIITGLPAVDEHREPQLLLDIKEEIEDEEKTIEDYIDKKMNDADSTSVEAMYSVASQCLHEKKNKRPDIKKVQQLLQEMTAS

[2] = biological target: T1, Interleukin-1 receptor-associated kinase 4 (Homo sapiens); conditions: at 1 µM
[3] = biological target: Leucine-rich repeat serine/threonine-protein kinase 2 (Homo sapiens) (UniProt Q5S007); conditions: at 0.1 µM
Leucine-rich repeat serine/threonine-protein kinase 2 (Homo sapiens), sequence (Q5S007 whole entry): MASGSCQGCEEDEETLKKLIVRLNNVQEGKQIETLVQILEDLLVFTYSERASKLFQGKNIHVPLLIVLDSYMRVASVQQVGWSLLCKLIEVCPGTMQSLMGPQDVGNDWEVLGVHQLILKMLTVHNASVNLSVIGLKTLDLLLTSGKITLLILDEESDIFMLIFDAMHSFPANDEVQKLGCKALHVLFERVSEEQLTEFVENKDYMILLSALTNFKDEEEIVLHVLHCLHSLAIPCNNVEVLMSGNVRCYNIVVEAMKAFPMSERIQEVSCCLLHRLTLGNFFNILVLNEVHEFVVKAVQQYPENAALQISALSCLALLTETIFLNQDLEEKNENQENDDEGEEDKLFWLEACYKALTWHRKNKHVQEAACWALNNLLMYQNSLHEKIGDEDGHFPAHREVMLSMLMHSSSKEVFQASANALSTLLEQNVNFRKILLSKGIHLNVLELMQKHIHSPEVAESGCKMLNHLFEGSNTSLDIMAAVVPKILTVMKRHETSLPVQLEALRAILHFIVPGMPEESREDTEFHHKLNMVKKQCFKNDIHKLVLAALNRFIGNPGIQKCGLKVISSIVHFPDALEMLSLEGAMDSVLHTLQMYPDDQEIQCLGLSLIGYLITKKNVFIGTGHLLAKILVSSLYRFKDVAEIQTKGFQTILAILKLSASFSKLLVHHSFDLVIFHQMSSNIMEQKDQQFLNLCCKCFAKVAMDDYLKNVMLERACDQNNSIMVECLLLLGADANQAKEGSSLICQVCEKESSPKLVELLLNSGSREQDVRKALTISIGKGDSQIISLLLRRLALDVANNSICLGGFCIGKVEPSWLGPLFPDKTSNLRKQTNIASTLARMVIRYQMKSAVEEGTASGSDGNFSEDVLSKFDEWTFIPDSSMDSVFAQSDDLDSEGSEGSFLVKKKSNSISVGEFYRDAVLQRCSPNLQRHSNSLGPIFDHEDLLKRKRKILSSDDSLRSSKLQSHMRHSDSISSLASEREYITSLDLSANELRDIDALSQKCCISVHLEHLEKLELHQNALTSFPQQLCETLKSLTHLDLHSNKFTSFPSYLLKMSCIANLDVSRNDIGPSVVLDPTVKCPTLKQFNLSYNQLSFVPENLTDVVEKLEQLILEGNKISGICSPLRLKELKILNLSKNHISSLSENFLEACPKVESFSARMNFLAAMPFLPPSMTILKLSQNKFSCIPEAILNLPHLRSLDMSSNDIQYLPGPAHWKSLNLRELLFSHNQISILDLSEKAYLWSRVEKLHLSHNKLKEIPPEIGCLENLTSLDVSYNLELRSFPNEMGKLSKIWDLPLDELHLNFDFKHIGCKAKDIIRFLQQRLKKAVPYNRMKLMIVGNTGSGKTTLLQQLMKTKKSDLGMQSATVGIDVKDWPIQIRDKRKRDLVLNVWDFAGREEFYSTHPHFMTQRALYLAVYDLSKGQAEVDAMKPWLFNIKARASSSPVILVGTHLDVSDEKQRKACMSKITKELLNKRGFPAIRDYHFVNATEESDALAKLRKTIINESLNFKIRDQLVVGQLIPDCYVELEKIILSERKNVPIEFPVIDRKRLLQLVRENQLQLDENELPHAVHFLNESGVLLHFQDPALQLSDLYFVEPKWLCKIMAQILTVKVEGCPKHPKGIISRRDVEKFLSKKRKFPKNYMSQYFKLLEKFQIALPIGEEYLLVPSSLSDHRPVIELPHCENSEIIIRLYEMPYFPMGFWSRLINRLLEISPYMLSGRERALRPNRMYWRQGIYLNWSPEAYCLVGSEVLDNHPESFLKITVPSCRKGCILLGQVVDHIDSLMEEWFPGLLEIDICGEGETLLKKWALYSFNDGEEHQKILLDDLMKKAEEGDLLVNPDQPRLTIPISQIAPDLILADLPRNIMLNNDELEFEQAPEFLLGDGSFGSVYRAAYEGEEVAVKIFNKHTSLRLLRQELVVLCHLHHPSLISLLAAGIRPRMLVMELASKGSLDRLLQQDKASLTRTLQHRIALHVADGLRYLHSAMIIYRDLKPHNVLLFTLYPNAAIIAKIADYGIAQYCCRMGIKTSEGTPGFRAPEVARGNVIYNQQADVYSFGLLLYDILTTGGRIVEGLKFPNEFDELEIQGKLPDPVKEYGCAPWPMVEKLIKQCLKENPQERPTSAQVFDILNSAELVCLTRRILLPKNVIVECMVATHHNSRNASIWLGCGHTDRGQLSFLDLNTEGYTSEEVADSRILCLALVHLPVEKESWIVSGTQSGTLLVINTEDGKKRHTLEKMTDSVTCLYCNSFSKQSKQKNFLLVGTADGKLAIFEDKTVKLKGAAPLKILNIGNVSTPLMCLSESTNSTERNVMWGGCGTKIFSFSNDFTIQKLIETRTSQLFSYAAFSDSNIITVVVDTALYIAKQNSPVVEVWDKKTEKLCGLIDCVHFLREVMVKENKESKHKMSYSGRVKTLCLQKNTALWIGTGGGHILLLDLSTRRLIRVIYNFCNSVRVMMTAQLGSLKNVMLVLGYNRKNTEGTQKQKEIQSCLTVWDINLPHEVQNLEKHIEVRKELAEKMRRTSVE

[4] = biological target: Leucine-rich repeat serine/threonine-protein kinase 2 (Homo sapiens) (UniProt Q5S007); conditions: at 1 µM
[5] = test system: Leucine-rich repeat serine/threonine-protein kinase 2 (Homo sapiens), Q5S007 [G2019S]; conditions: at 0.1 µM
Leucine-rich repeat serine/threonine-protein kinase 2 (Homo sapiens), Q5S007 [G2019S], sequence (Q5S007 whole entry G2019S): as the sequence (Q5S007 whole entry) above, with G2019S counted along it

[6] = test system: Leucine-rich repeat serine/threonine-protein kinase 2 (Homo sapiens), Q5S007 [G2019S]; conditions: at 1 µM
[7] = biological target: RAF proto-oncogene serine/threonine-protein kinase (Homo sapiens) (UniProt P04049); conditions: at 1 µM;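 also: values are the mean percent inhibition of CRAF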
RAF proto-oncogene serine/threonine-protein kinase (Homo sapiens), sequence (P04049 whole entry): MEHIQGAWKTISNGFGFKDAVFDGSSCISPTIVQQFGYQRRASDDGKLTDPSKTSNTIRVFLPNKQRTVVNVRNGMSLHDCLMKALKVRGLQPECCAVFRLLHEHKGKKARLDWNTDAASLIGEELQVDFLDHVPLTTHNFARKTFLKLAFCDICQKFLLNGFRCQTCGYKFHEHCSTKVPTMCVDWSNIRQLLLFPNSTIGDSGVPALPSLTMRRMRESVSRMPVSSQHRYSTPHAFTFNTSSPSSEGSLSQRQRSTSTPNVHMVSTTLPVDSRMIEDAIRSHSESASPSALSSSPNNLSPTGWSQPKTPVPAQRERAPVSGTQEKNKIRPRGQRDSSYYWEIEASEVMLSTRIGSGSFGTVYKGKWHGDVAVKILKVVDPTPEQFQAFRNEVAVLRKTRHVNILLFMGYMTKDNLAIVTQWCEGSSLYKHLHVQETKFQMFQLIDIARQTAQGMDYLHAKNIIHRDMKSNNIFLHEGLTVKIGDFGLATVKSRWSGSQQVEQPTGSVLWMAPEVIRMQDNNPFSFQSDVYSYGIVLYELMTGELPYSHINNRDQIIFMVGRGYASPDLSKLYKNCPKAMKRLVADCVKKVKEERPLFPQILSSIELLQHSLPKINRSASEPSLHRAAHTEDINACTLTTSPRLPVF

Row | Structure (SMILES) | inhibition [1] | inhibition [2] | inhibition [3] | inhibition [4] | inhibition [5] | inhibition [6] | inhibition [7]
1 | N#Cc1c(NC(=O)c2ccc(F)cc2)sc2c1CCCC2 | 1.78% | 0.51% | 0.58% | 1.04% | 1.92% | 5.12% | –
2 | c1cc(-c2cnn3nc(N4CCOCC4)ccc23)nc(NC2CC2)n1 | -3.02% | 4.62% | 4.63% | 16.4% | 6.59% | 37.2% | –
3 | CN(C)CCOc1ccc(-c2nc(-c3ccncc3)c(-c3ccc4c(c3)CC/C4=N\O)[nH]2)cc1 | -2.04% | 2.08% | 2.63% | 6.56% | 2.57% | 9.36% | 69.9%
4 | NS(=O)(=O)c1ccc(N/N=C2\C(=O)Nc3ccc4ncccc4c32)cc1 | 2.94% | 2.77% | 19.4% | 22.2% | 40.4% | 63.2% | –
5 | CCc1nn2ncccc2c1-c1ccnc(NC2CC2)n1 | 1.42% | 1.5% | 0.11% | 4.02% | 1.77% | 4.72% | -3.3%
6 | COc1ccc2c(-c3ccnc(Nc4cccc(OC(F)(F)F)c4)n3)cnn2n1 | -3.64% | 2.91% | 5.25% | 14.5% | 8.08% | 39.3% | –
7 | COC(=O)Nc1nc2ccc(S(=O)(=O)c3ccc(NC(=O)Nc4cc(C(F)(F)F)ccc4F)cc3)cc2[nH]1 | 2.19% | 1.11% | 4.08% | 3.21% | 2.36% | 6.79% | -2.68%
8 | CC(=O)Nc1cccc(C#Cc2cncnc2Nc2ccc(OCc3cccc(F)c3)c(Cl)c2)c1 | -1.12% | 1.86% | 4.77% | 7.3% | 3.19% | 8.37% | 1.55%
9 | Cc1ccc(O)cc1Nc1ccnc2cc(-c3ccccn3)ccc12 | -3.41% | 2.33% | 5.01% | 11.4% | 7.5% | 31.1% | –
10 | Fc1ccc(-c2nn3ncccc3c2-c2ccnc(Nc3ccc4c(c3)OCCO4)n2)cc1 | 2.79% | 2.18% | 3.63% | 7.64% | 2.59% | 6.75% | -0.33%
11 | COc1cc(/C=N/Nc2ncnc3[nH]ncc23)ccc1O | -2.65% | 4.43% | 5.72% | 17.5% | 10% | 45.2% | 6.28%
12 | O=C(Nc1n[nH]c2cc(-c3ccc(F)cc3)ccc12)C1CC1 | 2.26% | 1.45% | 0.78% | 5.22% | 3.03% | 6.98% | -2.56%
13 | [O-][S+]1CCN(Cc2ccc(-c3ccc4ncnc(Nc5ccc(OCc6cccc(F)c6)c(Cl)c5)c4c3)o2)CC1 | 1.66% | 1.66% | 3.74% | 3.96% | 6.35% | 11.4% | -3.13%
14 | Clc1ccc(-c2nn3ncccc3c2-c2ccnc(Nc3ccccc3)n2)cc1 | -3.75% | 1.51% | 1.23% | 5.86% | 3.01% | 8.26% | -3.34%
15 | CS(=O)(=O)CCNCc1ccc(-c2ccc3ncnc(Nc4ccc(OCc5ccccc5)c(C(F)(F)F)c4)c3c2)o1 | 0.72% | 1.09% | 2.22% | 4.18% | 4.54% | 5.03% | 0.04%
16 | CCNC(=O)O[C@H]1CN[C@H](C#Cc2cc3ncnc(Nc4ccc(OCc5cccc(F)c5)c(Cl)c4)c3s2)C1 | -5.34% | 6.03% | 3.12% | 4.18% | 2.44% | 6.88% | –
17 | CC(=O)NCc1cccc(C#Cc2cncnc2Nc2ccc(OCc3cccc(F)c3)c(Cl)c2)c1 | 2.92% | 0.5% | 0.41% | 7.51% | 2.36% | 7.6% | -4.04%

Row | Structure (SMILES) | inhibition [1] | inhibition [2] | inhibition [3] | inhibition [4] | inhibition [5] | inhibition [6] | inhibition [7]
18 | CCN(CC)S(=O)(=O)c1ccc(OC)c(Nc2ncc(-c3ccccc3)o2)c1 | 0.75% | 0.8% | 2.62% | 5.16% | 1.76% | 9.32% | -0.65%
19 | Cc1cccc2c1NC(=O)/C2=N\Nc1ccc(S(N)(=O)=O)cc1 | -0.09% | 1.25% | 2.99% | 7.1% | 2.75% | 10.2% | –
20 | COc1ccc(-c2cc(-c3c[nH]nc3-c3ccccn3)ccn2)cc1 | -2.78% | 2.03% | 2.47% | 7.04% | 4.82% | 7.48% | 0.07%
21 | COC(=O)c1sc(-n2cnc3cc(OC)c(OC)cc32)cc1OCc1ccccc1C(F)(F)F | -0.1% | 1.88% | 4.15% | 10.7% | 4.24% | 19.4% | 3.19%
22 | CN1CCC(n2cnc(-c3ccc(F)cc3)c2-c2ccnc(Nc3ccccc3)n2)CC1 | 1.95% | 1.28% | 1.16% | 3.05% | 1.22% | 5.12% | -0.18%
23 | COc1cc(Nc2nccc(Nc3ccc4c(C)n[nH]c4c3)n2)cc(OC)c1OC | -1.6% | 6.36% | 9.84% | 17.6% | 10.8% | 43.7% | -9.69%
24 | c1ccc(-c2nc3n(c2-c2ccc4c(c2)OCO4)CCC3)nc1 | 0.9% | 0.56% | 1.19% | 3.89% | 2.25% | 3.64% | -1.34%
25 | CNC(=O)c1cccc(C#Cc2cncnc2Nc2ccc(OCc3cccc(F)c3)c(Cl)c2)c1 | -3.89% | 0.26% | 0.02% | 3.48% | -1.1% | 3.49% | -1.34%
26 | CS(=O)(=O)CCNCc1coc(-c2ccc3ncnc(Nc4ccc(OCc5ccccc5)cc4)c3c2)c1 | 1.8% | 2.23% | 0.86% | 5.65% | 1.72% | 5.71% | 2.03%
27 | Nc1nc(-c2cccc(Cl)c2)c(-c2ccc3ncccc3n2)s1 | 3.86% | 2.05% | 3.53% | 7.21% | 6.96% | 9.35% | -0.32%
28 | Nc1nc(-c2ccc(F)cc2)c(-c2ccc3ncccc3n2)s1 | 3.41% | 2.12% | 1.84% | 6.21% | 4.54% | 10.2% | -6.29%
29 | COc1cccc(-c2c[nH]c3c(N/N=C/c4ccncc4)ncnc23)c1 | -2.59% | 5.06% | 4.34% | 14% | 5.22% | 25.9% | –
30 | COc1cccc(-n2ncc3c(N/N=C/c4ccc(F)cc4)ncnc32)c1 | -3.94% | 1.4% | 1.96% | 6.79% | 5.09% | 8.94% | –
31 | COc1ccc(-c2nn3ncccc3c2-c2ccnc(Nc3ccc4c(c3)OCCO4)n2)cc1 | -0.42% | -0.94% | 7.1% | 11.4% | 6.14% | 10.2% | -7.5%
32 | Fc1cccc(COc2ccc(Nc3ncnc4sc(-c5ccco5)cc34)cc2Cl)c1 | 0.84% | 1.26% | 3.64% | 6.42% | 5.67% | 9.11% | 0.89%
33 | CCOc1ccc2c(-c3ccnc(Nc4cccc(C(F)(F)F)c4)n3)cnn2n1 | 0.16% | 1.01% | 3.4% | 6.76% | 4.61% | 10.4% | -1.21%
34 | Cc1ccc2c(-c3ccnc(Nc4ccccc4)n3)c(-c3ccc(F)cc3)nn2n1 | -2.94% | 1.87% | 3.22% | 7.93% | 3.36% | 7.63% | –
